# Source: the supplement of paper PMC9399229
# Counter-ions that a name gives are not always drawn. ± gives the standard deviation of the averaged measurements. Over roughly 1,900 compounds, “relative cell viability (CellTiter-Glo), compound alone” has its median near 1; the lowest 2% begin near 0.16. What follows is part of a selection rich in the lowest values, with near analogues and random picks from the rest.
# System: Hep3B
# Experiment: relative cell viability (CellTiter-Glo), compound alone (fraction); higher = more viable cells (less growth inhibition)
# Settings: cabozantinib 0 µM; 4 days
row,Compound,relative cell viability
1,CCn1cc(NC(=S)Nc2cc(Cl)ccc2OC)c(C(N)=O)n1,1.44 ± 0.14
2,C1=N/C2=N/c3ccc(OCCN4CCCC4)c(c3)COC/C=C/COCc3cccc(c3)C(=C1)N2 [Pacritinib (SB1518)],0.1545 ± 0.0015
3,CN(C)c1cccc(-c2c3c(=O)n(-c4ccccc4Cl)[nH]c3cc(=O)n2C)c1,1.12 ± 0.1
4,O=C(NCCS(=O)(=O)c1ccc(C(F)(F)F)cn1)c1ccc(Cl)cc1,1.2 ± 0.049
5,C[C@@H](Oc1cc(-n2cnc3ccc(CN4CCN(C)CC4)cc32)sc1C(N)=O)c1ccccc1C(F)(F)F,0.668 ± 0.04
6,O=C1CCC[C@@H]2[C@H]3CCC[N+]4([O-])CCC[C@@H](CN12)[C@@H]34 (some centres not stated) [Oxymatrine],1.09 ± 0.21
7,CC1CNc2c(cccc2S(=O)(=O)N[C@@H](CCCNC(=N)N)C(=O)N2CC[C@@H](C)C[C@@H]2C(=O)O)C1 (some centres not stated) [Argatroban],1.02 ± 0.17
8,CO[C@H]1C[C@@H]2CC[C@@H](C)[C@@](O)(O2)C(=O)C(=O)N2CCCC[C@H]2C(=O)O[C@H]([C@H](C)C[C@@H]2CC[C@@H](OC(=O)C(C)(CO)CO)[C@H](OC)C2)CC(=O)[C@H](C)/C=C(\C)[C@@H](O)[C@@H](OC)C(=O)[C@H](C)C[C@H](C)/C=C/C=C/C=C/1C,1.04 ± 0.013
9,CCOC(=O)[C@H](CCc1ccccc1)N[C@H]1CCCN2CCC[C@@H](C(=O)O)N2C1=O [Cilazapril Monohydrate],0.947 ± 0.13
10,CC(C)(C)C[C@@H]1N[C@@H](C(=O)N[C@H]2CC[C@H](O)CC2)[C@H](c2cccc(Cl)c2F)[C@]12C(=O)Nc1cc(Cl)ccc12,1.09 ± 0.025
11,O=C1c2cccc(O)c2C(=O)c2c(O)cc(CO)cc21 [Aloe-emodin],0.96 ± 0.11
12,O=C1c2c(O)ccc(O)c2C(=O)c2c(NCCNCCO)ccc(NCCNCCO)c21 [Mitoxantrone],0.0757 ± 0.0097
13,O=C1c2c(O)ccc(O)c2C(=O)c2c(NCCNCCO)ccc(NCCNCCO)c21 [Mitoxantrone HCl],0.0676 ± 0.0056
14,Cc1ccc([N+](=O)[O-])cc1S(=O)(=O)N(C)/N=C/c1cnc2ccc(Br)cn12,0.139 ± 0.01
15,Nc1nc(NC2CC2)cc(-c2cccc(Cl)c2Cl)n1,1.162 ± 0.0077
16,NS(=O)(=O)NCCNc1nonc1/C(=N/O)Nc1ccc(F)c(Br)c1,1.24 ± 0.064
17,Fc1ccc2[nH]ccc2c1-c1nc(N2CCOCC2)c2sc(CN3CCN(CC4CC4)CC3)cc2n1,0.871 ± 0.011
18,Cn1cncc1[C@@](N)(c1ccc(Cl)cc1)c1ccc2c(c1)c(-c1cccc(Cl)c1)cc(=O)n2C [Tipifarnib],0.995 ± 0.046
19,Cc1nc(-c2cn3c(n2)-c2ccc(-c4cnn(C(C)(C)C(N)=O)c4)cc2OCC3)n(C(C)C)n1,1.01 ± 0.032
20,c1ccc(NCc2ccc(CNc3ccccn3)cc2)nc1,1.09 ± 0.085
21,COc1cc([C@@H]2c3cc4c(cc3[C@@H](O[C@@H]3O[C@@H]5CO[C@@H](C)O[C@H]5[C@H](O)[C@H]3O)[C@H]3COC(=O)[C@H]23)OCO4)cc(OC)c1O [Etoposide],1.22 ± 0.11
22,COc1cc([C@@H]2c3cc4c(cc3[C@@H](O[C@@H]3O[C@@H]5CO[C@@H](c6cccs6)O[C@H]5[C@H](O)[C@H]3O)[C@H]3COC(=O)[C@H]23)OCO4)cc(OC)c1O [Teniposide],0.113 ± 0.0088
23,COc1cccc(C=NCCN=Cc2cccc(OC)c2[O-])c1[O-].[Cl-].[Mn+3],1.04 ± 0.041
24,Nc1ccc(-c2ccc3ncc4ccc(=O)n(-c5cccc(C(F)(F)F)c5)c4c3c2)cn1 [Torin 2],0.147 ± 0.014
25,COc1ccc(-c2ccc3ncc4c(c3c2)n(-c2ccc(N3CCNCC3)c(C(F)(F)F)c2)c(=O)n4C)cn1,0.202 ± 0.013
26,CN1C(=O)C(Cc2c[nH]c3ccccc23)NC1=S (configuration not stated) [Necrostatin-1],1.154 ± 0.0058

row,Compound,relative cell viability
1,CCn1c(N)c(C(=O)NC)c(=O)c2ccc(C#CC(C)(O)COC)nc21 (configuration not stated),0.951 ± 0.15
2,Cc1ccc(-n2sc(=O)n(Cc3ccc(F)cc3)c2=O)cc1,1.03 ± 0.086
3,C=CC(=O)Nc1cc(Nc2nccc(-c3c[nH]c4ccccc34)n2)c(OC)cc1N(C)CCN(C)C,0.913 ± 0.049
4,O=C(NC[C@H](O)CN1CCc2ccccc2C1)c1cc(NC2COC2)ncn1,1.09 ± 0.029
5,Cn1c(Nc2ccc(C(F)(F)F)cc2)nc2cc(Oc3ccnc(-c4ncc(C(F)(F)F)[nH]4)c3)ccc21,0.9528 ± 0.0094
6,CN[C@@H](C)C(=O)N[C@H](C(=O)N1CCC[C@H]1C(=O)Nc1snnc1-c1ccccc1)C1CCCCC1,0.229 ± 0.13
7,CC[C@@H]1/C=C(\C)C[C@H](C)C[C@H](OC)[C@H]2O[C@@](O)(C(=O)C(=O)N3CCCC[C@H]3C(=O)O[C@H](/C(C)=C/[C@@H]3CC[C@@H](O)[C@H](OC)C3)[C@H](C)[C@@H](O)CC1=O)[C@H](C)C[C@@H]2OC [Ascomycin (FK520)],1.16 ± 0.12
8,CN(NC(=O)CC(=O)NN(C)C(=S)c1ccccc1)C(=S)c1ccccc1 [Elesclomol (STA-4783)],0.0115 ± 0.0045
9,O=C(O)c1ccccc1 [Benzoic Acid],1.26 ± 0.07
10,O=C(O)CCNC(=O)c1ccccc1 [Betamipron],0.9 ± 0.089
11,COc1cc(N2CCC(N3CCN(C)CC3)CC2)ccc1Nc1ncnc(Nc2ccccc2S(=O)(=O)C(C)C)n1,0.887 ± 0.056
12,Cc1cc(Nc2ccc(NC(=O)c3ccc(Nc4ccnc5ccccc45)cc3)cc2)nc(N)n1,0.227 ± 0.023
13,CN(C)CCCNC(=O)c1ccc(-c2cc(O)c3ncccc3c2)cc1,0.898 ± 0.27
14,CC(C)(CO)c1cc2cc(NC(=O)C3(c4ccc5c(c4)OC(F)(F)O5)CC3)c(F)cc2n1C[C@@H](O)CO,1.14 ± 0.18
15,Cc1ccc(NC(=O)C2(c3ccc4c(c3)OC(F)(F)O4)CC2)nc1-c1cccc(C(=O)O)c1 [VX-809 (Lumacaftor)],0.144 ± 0.025
16,C[C@]1(c2nc3c(C(N)=O)cccc3[nH]2)CCCN1 [Veliparib (ABT-888)],1.02 ± 0.44
17,CN1CCN(C2CCN(C(=O)Nc3cc(Oc4ccc(NC(=O)C5(C(=O)Nc6ccc(F)cc6)CC5)c(F)c4)ccn3)CC2)CC1 [Golvatinib (E7050)],1.15 ± 0.079
18,COc1ccc(-c2cc(=O)c3c(O)cc(O)cc3o2)cc1O [Diosmetin],1.35 ± 0.14
19,O=c1cc(CN2CCOCC2)occ1OCCCCCSc1ccnc2cc(C(F)(F)F)ccc12,1.29 ± 0.14
20,CN(C)Cc1c(C(=O)NCCOc2ccc(C(=O)NO)cc2)oc2ccccc12,0.153 ± 0.054
21,CC/C(=C(\c1ccccc1)c1ccc(OCCN(C)C)cc1)c1ccccc1 [Tamoxifen Citrate],1.26 ± 0.064
22,CC/C(=C(\c1ccc(O)cc1)c1ccc(OCCNC)cc1)c1ccccc1 [Endoxifen HCl],1.16 ± 0.081
23,O=C(Nc1c[nH]nc1-c1nc2ccc(CN3CCOCC3)cc2[nH]1)NC1CC1,0.3 ± 0.036
24,O=[N+]([O-])c1ccc2c(c1)S(=O)(=O)C=C2 [Stattic],1.03 ± 0.043
25,N#Cc1cc(CN2CCC(Nc3ncnc4sc(Cl)cc34)CC2)ccc1F,1.42 ± 0.079
26,C[C@]12CC[C@@H]3c4ccc(OC(=O)c5ccccc5)cc4CC[C@H]3[C@@H]1CC[C@@H]2O [Estradiol Benzoate],1.19 ± 0.14

row,Compound,relative cell viability
1,COc1ccc(Cn2ccc3ccc(C(=O)NO)cc32)cc1,0.909 ± 0.14
2,CCN(CC)CCNC(=O)c1ccc(N)cc1 [Procainamide HCl],0.954 ± 0.032
3,CCN(CC)Cc1ccc2cc(COC(=O)Nc3ccc(C(=O)NO)cc3)ccc2c1 [Givinostat (ITF2357)],0.156 ± 0.0025
4,OCc1ccc(O[C@@H]2O[C@H](CO)[C@@H](O)[C@H](O)[C@H]2O)cc1 [Gastrodin],1.354 ± 0.0026
5,COC(=O)c1ccc2c(c1)NC(=O)/C2=C(\Nc1ccc(N(C)C(=O)CN2CCN(C)CC2)cc1)c1ccccc1 [Nintedanib (BIBF 1120)],0.761 ± 0.038
6,CN(C)Cc1cccc(N/C(=C2\C(=O)Nc3cc(C(N)=O)ccc32)c2ccccc2)c1,0.7302 ± 0.0057
7,CCS(=O)(=O)Nc1ccc2c(c1)/C(=C(/Nc1ccc(CN3CCCCC3)cc1)c1ccccc1)C(=O)N2 [Hesperadin],0.112 ± 0.0022
8,CC(=O)Nc1ccc(C(=O)Nc2ccccc2N)cc1 [CI994 (Tacedinaline)],1.17 ± 0.1
9,CC(C)[C@H](C(=O)Nc1ccc(C(=O)NO)cc1)c1ccccc1,0.138 ± 0.015
10,CCCCN(Cc1ccc(C(=O)NO)cc1)C(=O)Nc1ccccc1 [Nexturastat A],1.06 ± 0.17
11,CCn1cc(-c2ccnc3[nH]c(-c4cccc(CN(C)C)c4)cc23)c(-c2ccc(NC(=O)N(C)C)cc2)n1,0.94 ± 0.099
12,COc1ccccc1-c1cc(Nc2cccc(CS(N)(=O)=O)c2)ncn1,1.11 ± 0.029
13,CN(C)C(=O)Nc1cccc(-c2ccc(N(C)C)cc2)c1 [Atglistatin],1.37 ± 0.12
14,O=C(Nc1cc(C(F)(F)F)ccc1N1CCCCC1)c1ccncc1,1.07 ± 0.016
15,CC(C)n1nc(-c2ccc3oc(N)nc3c2)c2c(N)ncnc21,0.387 ± 0.022
16,CC1(C)CCC[C@]2(C)[C@H]3CC(=O)O[C@]3(C)CC[C@@H]12 [Sclareolide],0.9838 ± 0.007
17,COc1ccc(-c2nc(N3CCOCC3)c3sc(CN(C)c4ncc(C(=O)NO)cn4)cc3n2)cn1,0.132 ± 0.013
18,Cc1c(CN2CCN(C(=O)[C@H](C)O)CC2)sc2c(N3CCOCC3)nc(-c3cnc(N)nc3)nc12,0.546 ± 0.022
19,CS(=O)(=O)N1CCN(Cc2cc3nc(-c4cccc5[nH]ncc45)nc(N4CCOCC4)c3s2)CC1,1.17 ± 0.013
20,Cc1c(Cc2ccc3ccccc3n2)c2cc(F)ccc2n1CC(=O)O,1.08 ± 0.055
21,CN1C(C(=O)Nc2ccccn2)=C(O)c2sccc2S1(=O)=O [Tenoxicam],1 ± 0.051
22,O=C(COc1ccc(C(=O)c2ccccc2)cc1)NC1CCN(Cc2ccccc2)CC1 [AdipoRon],0.881 ± 0.096
23,CN1CCN(c2ccc3nc(-c4c(N)c5c(F)cccc5[nH]c4=O)[nH]c3c2)CC1 [Dovitinib (TKI-258) Dilactic Acid],0.6208 ± 0.0046
24,"CN1CCN(c2ccc3nc(-c4c(N)c5c(F)cccc5[nH]c4=O)[nH]c3c2)CC1 [Dovitinib (TKI-258, CHIR-258)]",0.85 ± 0.018
25,CN1CCN(c2ccc3nc(-c4c(N)c5c(F)cccc5[nH]c4=O)[nH]c3c2)CC1 [Dovitinib (TKI258) Lactate],0.67 ± 0.011
